Records with an inconclusive call do not appear. Values without a mark were called inactive. Calls of active or inactive are those of the source. The call rests on the fitted dose curve; in most records, active means well fitted curve in the direction sought with a large enough effect; inconclusive means small, poorly fitted or top-dose-only effect, or another doubt; inactive means no such curve, though single readings can be large; an effect the other way counts as inactive or inconclusive.
Potency means the concentration at half of the fitted maximal effect.

The target in the first assay is Rap guanine nucleotide exchange factor 3 (Homo sapiens) (UniProt O95398). In words: Confirmatory qHTS for antagonist of cAMP-regulated guanine nucleotide exchange factor 3 (EPAC1) (AID 1645880). Further: nearly all actives have a fitted effect of over 55% in size.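 On activity, negative = inhibition: plate controls were DMSO only for no effect and full effect of the ATA control for full effect.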 As to conditions: EPAC1 Rap1B-BODIPY-GDP exchange, fluorescence; series mostly up to 115 µM; activity, negative = inhibition: at the top concentration. Summed up: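 Released BODIPY-GDP fluoresces less than Rap1-bound BODIPY-GDP; the signal is followed at 480/540 nm at 5-min intervals over 30 min, after 5 min at room temperature. Reactions contain 100 nM EPAC1, 250 nM RAP1B-BODIPY-GDP and 50 uM GDP; results are normalized to ATA and DMSO.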
Rap guanine nucleotide exchange factor 3 (Homo sapiens), sequence (O95398 whole entry, looked up): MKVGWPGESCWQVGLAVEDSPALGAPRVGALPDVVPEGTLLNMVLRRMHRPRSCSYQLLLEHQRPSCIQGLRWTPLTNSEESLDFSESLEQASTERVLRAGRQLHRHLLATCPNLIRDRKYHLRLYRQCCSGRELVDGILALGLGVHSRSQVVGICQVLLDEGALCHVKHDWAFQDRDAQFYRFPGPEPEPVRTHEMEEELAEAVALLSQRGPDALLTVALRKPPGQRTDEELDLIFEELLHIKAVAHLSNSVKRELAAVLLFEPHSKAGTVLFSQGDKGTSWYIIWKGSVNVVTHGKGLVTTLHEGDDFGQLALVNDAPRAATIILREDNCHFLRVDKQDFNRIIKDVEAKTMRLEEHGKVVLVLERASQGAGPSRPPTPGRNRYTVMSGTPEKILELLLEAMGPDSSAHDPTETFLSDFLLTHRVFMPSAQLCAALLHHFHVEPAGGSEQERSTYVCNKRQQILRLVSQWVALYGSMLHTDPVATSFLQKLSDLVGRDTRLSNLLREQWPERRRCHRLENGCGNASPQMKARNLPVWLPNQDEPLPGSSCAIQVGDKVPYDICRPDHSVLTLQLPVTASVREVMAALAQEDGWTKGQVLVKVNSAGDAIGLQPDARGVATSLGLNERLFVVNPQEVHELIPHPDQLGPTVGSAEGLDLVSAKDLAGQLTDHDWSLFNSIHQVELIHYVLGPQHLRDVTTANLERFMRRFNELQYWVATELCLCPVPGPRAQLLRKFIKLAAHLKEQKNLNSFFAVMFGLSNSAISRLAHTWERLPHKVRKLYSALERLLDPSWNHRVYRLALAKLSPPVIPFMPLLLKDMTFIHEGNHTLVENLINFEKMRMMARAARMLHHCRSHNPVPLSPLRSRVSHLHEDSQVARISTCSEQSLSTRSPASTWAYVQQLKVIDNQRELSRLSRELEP
Background: In qHTS, concentration-response curves come from the screen itself.
With `COc1ccc(N2CCN(C(c3ccccc3F)c3sc4nc(-c5ccco5)nn4c3O)CC2)cc1` (stereo not drawn), the “activity, negative = inhibition” value is -24.8%.

For the compound `Nc1c(C(=O)Nc2ccc3c(c2)OCCO3)nnn1Cc1cccc(Br)c1`, the “activity, negative = inhibition” value was -19.9%.

For the compound `CC1(c2ccccc2)CC(C)(C)N2C(=O)Cc3cccc1c32` (stereo not drawn), the “activity, negative = inhibition” value is -9.54%.

In the case of `COc1ccc(-n2ccn(Cc3ccccc3Cl)c(=O)c2=O)cc1OC`, the “activity, negative = inhibition” value is -11.4%.

Turning to `Clc1ccc(CSc2nncn3c2cc2occc23)cc1`, the Potency was 75.7 µM (active).

For the compound `O=c1nc2s/c(=C\c3ccc(-c4ccccc4[N+](=O)[O-])o3)c(=O)n2nc1-c1ccccc1`, the Potency was 12 µM (active).

With `O=C1C(c2ccccc2)=[N+]([O-])c2ccccc21`, the “activity, negative = inhibition” value is -16.7%.

With `C[C@H](c1ccccc1)N1C[C@@H](COCc2ccccc2)Oc2cc(N3CC[C@@H](O)C3)ccc2S1(=O)=O`, the “activity, negative = inhibition” value is -21.5%.

As for `O=C(OCc1ccc([N+](=O)[O-])cc1)c1cc(=O)c2ccccc2o1`, the “activity, negative = inhibition” value is -11.2%.

For `Cc1c(Cl)cccc1NC(=O)CN(CCc1ccccc1)S(=O)(=O)c1ccccc1`, the “activity, negative = inhibition” value was -18.7%.

For `Cc1ccc2cc(CN(Cc3ccco3)C(=O)c3ccco3)c3nnnn3c2c1`, the “activity, negative = inhibition” value is -26.4%.

`C=CCSc1nc(-c2ccc(OC)cc2)c(C#N)c(=O)n1CC=C`: the “activity, negative = inhibition” value was -19.4%.

For `CCc1ccccc1Oc1nc(NC(C)C)nc2ccsc12`, the “activity, negative = inhibition” value was -18.7%.

Consider `CCN(CC(=O)Nc1c(F)cccc1F)C(=O)CCc1nc2sc3c(c2c(=O)[nH]1)CCCC3`, for which the Potency was 75.7 µM (active).

Regarding `N#C/C(=C/c1ccc(O)c(O)c1)c1nc2ccccc2[nH]1`, the Potency was 6.01 µM (active).

With `COc1ccc(NC(=O)COc2ccccc2C#N)c(S(=O)(=O)N2CCCCC2)c1`, the “activity, negative = inhibition” value is -26.7%.

On to `CSc1nc2c(c(C(F)(F)F)n1)CC(C)CC2` (stereo not drawn), for which the “activity, negative = inhibition” value is -15.4%.

Consider `CCSc1nnc(NC(=O)C2CCN(S(=O)(=O)c3ccccc3C(F)(F)F)CC2)s1`, for which the “activity, negative = inhibition” value was -11.6%.

With `COc1ccc(C(=O)c2ccccc2)c2c(O)ccc(C(=O)c3ccccc3)c12`, the “activity, negative = inhibition” value was -28.1%.

With `CC(Oc1ccc(-c2nnco2)cc1)C(=O)N1CCOCC1` (stereo not drawn), the “activity, negative = inhibition” value was -8.97%.

Consider `CCN(CC)S(=O)(=O)c1cccc(-c2nnc(SCC(N)=O)n2C)c1`, for which the “activity, negative = inhibition” value was -11%.

In the case of `Cc1ccc(NC(=O)Cn2nc(C)c3nn(-c4ccc(Cl)cc4)c(C)c3c2=O)cc1F`, the “activity, negative = inhibition” value was -30.7%.

In the case of `COc1ccc(-c2n[nH]c3c2C(c2ccc(Cl)cc2Cl)NC3=O)cc1` (stereo not drawn), the “activity, negative = inhibition” value is -20.3%.

Consider `CCCc1cc(C(=O)Nc2ccccc2C(=O)OC)no1`, for which the “activity, negative = inhibition” value is -11.5%.

Take `CC1=C(C(=O)OC2CCCC2)C(c2c(Cl)cccc2Cl)CC(=O)N1` (stereo not drawn): the “activity, negative = inhibition” value was -26.3%.

On to `O=C(CCN1C(=O)/C(=C/c2cccs2)SC1=S)Nc1ccc(C(=O)O)c(O)c1`, for which the Potency was 79.4 µM (active).

For `Cc1ccc(OCCn2cccn2)c(C)c1`, the “activity, negative = inhibition” value was -13.2%.

Take `CCOC(=O)[C@@H](NC(=O)/C=C/[C@H]1O[C@@H](n2cc(C)c(=O)[nH]c2=O)C[C@@H]1O)C(C)C`: the “activity, negative = inhibition” value was -7.18%.

For `Cc1c(NC(=O)/C=C/c2cn(-c3ccccc3)nc2-c2ccccc2)c(=O)n(-c2ccccc2)n1C`, the “activity, negative = inhibition” value is -32%.

For `CSc1nc(N2CCOCC2)c2c3c(sc2n1)CCC3`, the “activity, negative = inhibition” value was -13.6%.

Take `COCC(=O)Oc1c(Sc2ccc(C)cc2)c(C)nn1C(C)(C)C`: the “activity, negative = inhibition” value was -32.4%.

`COc1ccc(S(=O)(=O)N2CCC[C@H]2C(=O)N2CCC[C@H]2C(=O)NCc2ccccc2)cc1C`: the “activity, negative = inhibition” value is -25.2%.

In the case of `CCc1nn2c(-c3ccccc3OC)ccnc2c1-c1ccccc1`, the “activity, negative = inhibition” value is -28%.

In the case of `CC1(C)CC(=O)C=C(c2ccc(F)cc2OCc2ccccc2)C1`, the “activity, negative = inhibition” value was -36.8%.

`Oc1ccc(-c2c(-c3ccsc3)sc3ccccc23)cc1`: the “activity, negative = inhibition” value was -11.8%.

In the case of `N#Cc1cc2c(=O)n3ccccc3nc2n(-c2nnc(SCc3ccccc3Cl)s2)c1=O`, the “activity, negative = inhibition” value was -15.6%.

On to `O=C1CNC(=O)c2c(nc3n2CCC3)N1`, for which the “activity, negative = inhibition” value was -8.24%.

For the compound `COC(CNC(=O)c1ccc2c3c(onc13)-c1ccccc1C2=O)OC`, the “activity, negative = inhibition” value was 155%.

Regarding `CCCn1c(CN2CCN(C(=O)c3ccco3)CC2)nc2c1c(=O)n(C)c(=O)n2C`, the “activity, negative = inhibition” value was -12.3%.

The next assay has the same target. Kind of assay: Confirmatory qHTS for agonist of cAMP-regulated guanine nucleotide exchange factor 3 (EPAC1) (AID 1645881). Further: nearly all actives have a fitted effect of over 75% in size.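 On activation: EPAC1 catalysed release of BODIPY-GDP from Rap1B seen as fluorescence loss; 100% = effect of cAMP agonist control.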 As to conditions: EPAC1 Rap1B BODIPY-GDP exchange fluorescence; series mostly up to 154 µM; activation: at the top concentration.
On to `COc1ccc(N2CCN(C(c3ccccc3F)c3sc4nc(-c5ccco5)nn4c3O)CC2)cc1` (stereo not drawn), for which the “activation” value is 1.99%.

`Nc1c(C(=O)Nc2ccc3c(c2)OCCO3)nnn1Cc1cccc(Br)c1`: the “activation” value is 19.8%.

`CC1(c2ccccc2)CC(C)(C)N2C(=O)Cc3cccc1c32` (stereo not drawn): the “activation” value is 19%.

As for `COc1ccc(-n2ccn(Cc3ccccc3Cl)c(=O)c2=O)cc1OC`, the “activation” value is 9.85%.

Take `Clc1ccc(CSc2nncn3c2cc2occc23)cc1`: the “activation” value is -4.37%.

Turning to `O=c1nc2s/c(=C\c3ccc(-c4ccccc4[N+](=O)[O-])o3)c(=O)n2nc1-c1ccccc1`, the “activation” value is -5.34%.

Turning to `O=C1C(c2ccccc2)=[N+]([O-])c2ccccc21`, the “activation” value was 17.4%.

Consider `C[C@H](c1ccccc1)N1C[C@@H](COCc2ccccc2)Oc2cc(N3CC[C@@H](O)C3)ccc2S1(=O)=O`, for which the “activation” value is 16.9%.

In the case of `O=C(OCc1ccc([N+](=O)[O-])cc1)c1cc(=O)c2ccccc2o1`, the “activation” value is 1.19%.

As for `Cc1c(Cl)cccc1NC(=O)CN(CCc1ccccc1)S(=O)(=O)c1ccccc1`, the “activation” value is 12%.

As for `Cc1ccc2cc(CN(Cc3ccco3)C(=O)c3ccco3)c3nnnn3c2c1`, the “activation” value was -16%.

Consider `C=CCSc1nc(-c2ccc(OC)cc2)c(C#N)c(=O)n1CC=C`, for which the “activation” value is -1.68%.

On to `CCc1ccccc1Oc1nc(NC(C)C)nc2ccsc12`, for which the “activation” value is -5.1%.

Take `CCN(CC(=O)Nc1c(F)cccc1F)C(=O)CCc1nc2sc3c(c2c(=O)[nH]1)CCCC3`: the “activation” value was 4.36%.

Regarding `N#C/C(=C/c1ccc(O)c(O)c1)c1nc2ccccc2[nH]1`, the “activation” value is 5.02%.

For `COc1ccc(NC(=O)COc2ccccc2C#N)c(S(=O)(=O)N2CCCCC2)c1`, the “activation” value was 21.2%.

Regarding `CSc1nc2c(c(C(F)(F)F)n1)CC(C)CC2` (stereo not drawn), the “activation” value was -5.43%.

`CCSc1nnc(NC(=O)C2CCN(S(=O)(=O)c3ccccc3C(F)(F)F)CC2)s1`: the “activation” value is 12.1%.

Take `COc1ccc(C(=O)c2ccccc2)c2c(O)ccc(C(=O)c3ccccc3)c12`: the “activation” value is 13%.

Turning to `CC(Oc1ccc(-c2nnco2)cc1)C(=O)N1CCOCC1` (stereo not drawn), the “activation” value was 5.81%.

With `CCN(CC)S(=O)(=O)c1cccc(-c2nnc(SCC(N)=O)n2C)c1`, the “activation” value was 2.99%.

Regarding `Cc1ccc(NC(=O)Cn2nc(C)c3nn(-c4ccc(Cl)cc4)c(C)c3c2=O)cc1F`, the “activation” value is 12.6%.

As to `COc1ccc(-c2n[nH]c3c2C(c2ccc(Cl)cc2Cl)NC3=O)cc1` (stereo not drawn), the “activation” value was 8.27%.

For the compound `CCCc1cc(C(=O)Nc2ccccc2C(=O)OC)no1`, the “activation” value is -6.3%.

With `CC1=C(C(=O)OC2CCCC2)C(c2c(Cl)cccc2Cl)CC(=O)N1` (stereo not drawn), the “activation” value is -6.41%.

On to `O=C(CCN1C(=O)/C(=C/c2cccs2)SC1=S)Nc1ccc(C(=O)O)c(O)c1`, for which the “activation” value is -2.67%.

On to `Cc1ccc(OCCn2cccn2)c(C)c1`, for which the “activation” value was 5.54%.

As for `CCOC(=O)[C@@H](NC(=O)/C=C/[C@H]1O[C@@H](n2cc(C)c(=O)[nH]c2=O)C[C@@H]1O)C(C)C`, the “activation” value is 18.2%.

For `Cc1c(NC(=O)/C=C/c2cn(-c3ccccc3)nc2-c2ccccc2)c(=O)n(-c2ccccc2)n1C`, the “activation” value was 6.6%.

Take `CSc1nc(N2CCOCC2)c2c3c(sc2n1)CCC3`: the “activation” value is 23.3%.

`COCC(=O)Oc1c(Sc2ccc(C)cc2)c(C)nn1C(C)(C)C`: the “activation” value is -8.33%.

On to `COc1ccc(S(=O)(=O)N2CCC[C@H]2C(=O)N2CCC[C@H]2C(=O)NCc2ccccc2)cc1C`, for which the “activation” value was 15%.

As for `CCc1nn2c(-c3ccccc3OC)ccnc2c1-c1ccccc1`, the “activation” value was 12.6%.

Regarding `CC1(C)CC(=O)C=C(c2ccc(F)cc2OCc2ccccc2)C1`, the “activation” value was -7.03%.

On to `Oc1ccc(-c2c(-c3ccsc3)sc3ccccc23)cc1`, for which the “activation” value was 21.4%.

For the compound `N#Cc1cc2c(=O)n3ccccc3nc2n(-c2nnc(SCc3ccccc3Cl)s2)c1=O`, the “activation” value is 20.9%.

On to `O=C1CNC(=O)c2c(nc3n2CCC3)N1`, for which the “activation” value is 6.16%.

Consider `COC(CNC(=O)c1ccc2c3c(onc13)-c1ccccc1C2=O)OC`, for which the Potency was 50.1 µM (active).

On to `CCCn1c(CN2CCN(C(=O)c3ccco3)CC2)nc2c1c(=O)n(C)c(=O)n2C`, for which the “activation” value was 9.31%.

The record behind these values is PubChem BioAssay (NCATS).
